Most compounds without a hit are left out; they make up all but 0.82% or so of the library.
eLon inh = inhibitors of E. coli Lon protease. purified E. coli Lon protease, fluorescence polarization. inhibition, % at 7.94 µM. hit rate 0.42% among 360,000; in the data active means inhibition above about 13%, passing the limit was not always enough;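 further: 0% = enzyme with probe and DMSO and 100% = no enzyme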
Target sequence (P0A9M0 whole entry, looked up): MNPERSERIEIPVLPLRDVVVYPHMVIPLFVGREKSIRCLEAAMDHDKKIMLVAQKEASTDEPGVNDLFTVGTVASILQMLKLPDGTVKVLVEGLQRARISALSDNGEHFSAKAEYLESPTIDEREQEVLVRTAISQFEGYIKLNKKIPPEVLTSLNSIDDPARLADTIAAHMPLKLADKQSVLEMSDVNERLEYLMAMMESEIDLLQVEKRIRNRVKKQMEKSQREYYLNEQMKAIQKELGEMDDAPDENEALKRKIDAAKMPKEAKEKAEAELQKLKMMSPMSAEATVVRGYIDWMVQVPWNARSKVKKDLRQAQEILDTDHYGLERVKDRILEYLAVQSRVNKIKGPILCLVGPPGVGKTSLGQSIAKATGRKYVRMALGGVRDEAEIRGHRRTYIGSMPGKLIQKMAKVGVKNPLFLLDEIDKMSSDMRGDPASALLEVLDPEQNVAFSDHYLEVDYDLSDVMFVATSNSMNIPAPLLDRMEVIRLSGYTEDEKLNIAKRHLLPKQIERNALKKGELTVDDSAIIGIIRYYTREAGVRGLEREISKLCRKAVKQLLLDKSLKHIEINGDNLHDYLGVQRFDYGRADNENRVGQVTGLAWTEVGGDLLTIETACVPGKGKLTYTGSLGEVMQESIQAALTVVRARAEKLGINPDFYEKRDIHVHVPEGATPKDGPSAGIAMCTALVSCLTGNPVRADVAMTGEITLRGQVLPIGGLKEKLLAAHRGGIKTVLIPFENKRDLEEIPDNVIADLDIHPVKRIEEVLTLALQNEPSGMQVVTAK
LANA DNA inh = inhibitors of KSHV LANA C-terminal domain DNA binding; hit rate 0.078% among 340,000; MBP-C-LANA/FAM-LBS DNA binding, fluorescence polarization; inhibition, % at 9 µM; AID 504423;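 active means highest replicate inhibition at or above 60% at 9 µM, even if other replicates fall short; inactive means all replicates below 60% inhibition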;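 further: 0% = neutral control wells and 100% = 4 µM acridine orange control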
Cardiac RTF inh = cardiac RTF calcium desensitization; P19429+P45379; IANBD-labeled cardiac RTF, Ca2+ fluorescence; inhibition, % at 7.15 µM; hit rate 0.12% among 340,000; AID 493244;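 active means inhibition above the mean inhibition of all tested compounds plus 3 SD, cut at about 17% in these data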;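 further: assay run at fixed EC70 calcium of 1.6 mM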
Keap1 Nrf2 FP = inhibitors of human Keap1-Nrf2 protein-protein interaction | Keap1 Kelch-Nrf2 peptide fluorescence polarization, 1536-well | inhibition, % at 9.4 µM | hit rate 0.15% among 340,000 | AID 504523; in the data active means inhibition above about 12%;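 further: human Keap1 Kelch domain with fluorescein labeled Nrf2 9mer peptide probe; 0% = neutral control wells and 100% = peptide positive control; higher means more block of Keap1 binding to Nrf2 peptide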
RTF Ca sens act = cardiac RTF calcium sensitization; P19429+P45379; IANBD-labeled TnC RTF fluorescence at EC20 calcium; 0% EC20 calcium, 100% full calcium; activation, % at 7.2 µM; hit rate 0.24% among 340,000; AID 493008;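 active means activation above the mean over all tested compounds plus 3 SD, cut at about 30% in these data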;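 further: rise in fluorescence read as greater calcium sensitivity of cardiac thin filaments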
Keap1 TSA = binders of human Keap1 Kelch domain; shares compounds with Keap1 Nrf2 FP; Keap1 Kelch thermal shift, delta Tm; stronger effect = higher value; max delta Tm, degrees C; hit rate 8% among 400; in the data active means max delta Tm above about 0.48 degrees C
Dye-only ctr = counter-screen for Keap1 thermal shift hits: dye-only artifacts. Sypro Orange dye-only thermal melt, no protein, delta Tm; top dose 26 µM. shares compounds with Keap1 Nrf2 FP. 140 tested, under 10 active. AID 651858. delta Tm, degrees C (concentration not given with the values);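 active means at highest dose tested, delta Tm positive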
eLon confirm = confirmation of E. coli Lon protease inhibitors. shares compounds with eLon inh. purified E. coli Lon, fluorescence polarization. inhibition, % at 7.94 µM. hit rate 31% among 1,400. AID 602230; in the data active means inhibition above about 16%;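 further: 0% = enzyme with probe and DMSO and 100% = no enzyme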
An asterisk follows results filed as active; i = inactive; nt = no result shown; + = active, no number.

SMILES	eLon inh	LANA DNA inh	Cardiac RTF inh	Keap1 Nrf2 FP	RTF Ca sens act	Keap1 TSA	eLon confirm	others
O=C(/C=C/c1ccc(OC(F)F)cc1)OCC(=O)N1CCc2ccccc21	17*	1	3	1	-2	nt	2
CC1=C(C(=O)N(C(C)C)C(C)C)CC(CC(=O)NCCN2CCOCC2)C(=O)N1CCC1=CCCCC1 (stereo not given)	9	nt	nt	nt	nt	nt	nt
COc1ccc(-c2cnc3c(NC(C)=O)cc(-c4ccc(C(=O)N5CCOCC5)cc4)cn23)cc1OC	-4	nt	nt	nt	nt	nt	nt
Cn1c(=O)c(NCCc2ccccc2)c2c3c(cccc31)C(=O)c1ccccc1-2	+	101*	i	45*	+	0	-457
CCOc1c2ccccc2nn1CCOC	-14	2	-6	-4	-6	nt	nt
Nc1ccccc1C(=O)NN=Cc1cccnc1	21*	nt	nt	nt	nt	nt	-10
O=C(CCCCl)NC(=S)Nc1ccc(N2CCOCC2)cc1	-4	15	nt	33*	nt	-0.14	nt	Dye-only ctr=-22
COc1ccc2nc3ccccc3[n+]([O-])c2c1	194*	50	-33	39*	23	-0.14	138*
CC1(C(=O)NS(=O)(=O)c2ccccc2OC(F)(F)F)CCN1C(=O)c1ccccc1 (stereo not given)	14	nt	nt	nt	nt	nt	nt
Cc1cc[n+](-c2[nH]c(=O)sc2/C=N/N=C(\[O-])c2ccncc2)cc1C	3	1	0	2	-6	nt	nt
Cc1c(N)cc(N)cc1C(=O)O	61*	24	-36	15*	1	-0.15	14
c1ccc(CC2CCN(C3=Nc4cccc5cccc3c45)CC2)cc1	-23	15	-5	2	0	nt	nt
O=C(C1=C(O)C(=O)N(c2nccs2)C1c1ccccc1)c1cc2ccccc2o1 (stereo not given)	+	37	-86	42*	34*	-0.1	197*
C=CCN(C(=O)COc1ccccc1)c1nnc(-c2ccncc2)s1	18*	-1	-3	5	-5	nt	-8
NC(=O)Cc1ccc(OCc2nn[nH]n2)cc1	0	nt	nt	nt	nt	nt	nt
COc1ccccc1CNC(=O)COc1cc(O)c2c(c1)OC(C)(C)CC2=O	7	nt	nt	nt	nt	nt	nt
Cc1ccc(C(=O)CSc2ncn[nH]2)cc1	3	1	-6	-4	5	nt	nt
CC(=O)Nc1ccc2nc3c(=O)n(C)c(=O)n(C)c3nc2c1	68*	15	-29	5	19	nt	64*
COc1ccc(OCCN2CCC(C(=O)NC(c3ccc(OC)cc3)c3ccccn3)CC2)cc1 (stereo not given)	-2	nt	nt	nt	nt	nt	nt
O=C(Nc1ccccc1)c1cc(C2CCCCN2C(=O)OCCF)on1 (stereo not given)	-1	nt	nt	nt	nt	nt	nt
COC(=O)[C@]12CCCCC=C1N(CCC1=CCCCC1)C(=O)[C@H](CC(=O)N1CCN(C(=O)c3ccco3)CC1)C2	2	nt	nt	nt	nt	nt	nt
CC(OC(=O)c1ccc([N+](=O)[O-])o1)C(=O)NC1CCCCC1C (stereo not given)	4	10	2	21*	6	-0.07	nt
COc1ccc(C(=O)N=S2CCN(C(=O)c3ccc(Cl)cc3)CC2)cc1	103*	nt	nt	nt	nt	nt	12
O=C(NC(=S)Nc1ccc([N+](=O)[O-])cc1O)C1CCCCC1	16*	1	-2	-5	-5	nt	0
Cc1nn(C)c(C)c1N1C(=O)c2cccc3c(Br)ccc(c23)C1=O	6	-1	-5	-5	8	nt	nt
SMILES	eLon inh	LANA DNA inh	Cardiac RTF inh	Keap1 Nrf2 FP	RTF Ca sens act	Keap1 TSA	eLon confirm	others
CCOc1cccc(C2C(C(=O)c3ccc(C)o3)=C(O)C(=O)N2c2nccs2)c1 (stereo not given)	98*	21	-25	24*	7	-0.09	118*
CCN1C(=O)c2cccc3c(N)ccc(c23)C1=O	+	38	i	38*	+	-0.2	+
O=C1c2cccc3c(O)ccc(c23)C(=O)N1c1ccc(Cl)cc1	+	71	i	39*	532*	0.21	+
COC(=O)c1cc(N2CCN(C)CC2)nc2ccccc12	96*	53	-62	31*	50*	-0.03	19*
O=C(CCCCCCCC(=O)N1CCCCCC1)N1CCCCCC1	-5	0	3	-1	2	nt	nt
COc1[nH]c(/N=C/c2ccccc2)c(C#N)c1C#N	149*	102*	-175	78*	106*	-0.04	8
C=CCOc1ccc(C2OC34CCCCC3C(C#N)(C#N)C2(C#N)C(=N)O4)cc1 (stereo not given)	31*	36	-32	11*	27	-0.08	21*	Dye-only ctr=-27
CN1C(=O)/C(=C/c2coc3ccc(O)cc3c2=O)SC1=S	-31	-1	-11	-4	0	nt	nt
CC1Cc2cc(/C=C3/SC(N4CCC(C(N)=O)CC4)=NC3=O)ccc2O1 (stereo not given)	1	11	nt	21*	nt	-0.12	nt
C=C(C)CN(CC)c1nc(N)c2c(N)nc3c(c2c1C#N)CC(=O)N3C12CC3CC(CC(C3)C1)C2	21	-2	-28	1	4	nt	nt
Nc1ccc2nc3c(=O)n(C4CCCCC4)c(=O)[nH]c3nc2c1	+	39	i	60*	457*	-0.05	183*	Dye-only ctr=-34
O=c1cc(CN2CCCc3ccccc32)nc2sccn12	39*	43	-51	58*	62*	0.01	86*
COc1cc(N=Nc2ccccc2C(=O)O)ccc1O	-5	4	-8	-7	1	nt	nt
COc1ccc(Br)cc1CNCC1CCCO1 (stereo not given)	-9	19	0	36*	-3	-0.18	nt
O=S(=O)([N-]c1nc2ccccc2nc1-[n+]1ccc(-c2ccncc2)cc1)c1ccccc1	47*	5	-39	17*	51*	0	131*	Dye-only ctr=-27
COc1cc(F)ccc1-c1csc(C(C)(O)c2ccc(F)c(F)c2)n1 (stereo not given)	-3	nt	nt	nt	nt	nt	nt
Cc1nc(Cl)c2c(n1)NC1=C(O2)C(=O)CCC1	84*	51	-75	28*	47*	-0.12	144*	Dye-only ctr=-23
Cc1cccc(NC(=O)Nc2ccccc2)n1	10	-2	12	0	-7	nt	nt
N=c1c(C(=O)NCc2ccc(F)cc2)cc2c(=O)n3ccccc3nc2n1Cc1cccnc1	-12	23	-13	13*	8	-0.04	nt	Dye-only ctr=-23
